Out of some 5,500 compounds screened, about 2,000 (36%) were called active. About 18% were inconclusive and are not listed. Cut-off read from the data, not from the text of the source: active = normalized growth mostly below about 0.91 (no sharp cut-off); inconclusive = no clear call, values can overlap the other calls; inactive = mostly above about 0.92. This is one part of the list.
Assay: chemical genetic growth profiling, strain panel (AID 1159580);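 note: tested at 20 µM; growth read once vehicle control cultures reached saturation at 30 °C; 1 = growth at the plate median or of vehicle wells; lower values mean less growth of the strain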
Conditions: growth OD
[1] = S. cerevisiae deletion strains, locus YDL101C, strain DUN1, hits give low values
[2] = S. cerevisiae deletion strains, locus YHR030C, strain SLT2, hits give low values

Measured: normalized growth

O=[N+]([O-])c1ccc(-c2csc(Nc3ccncc3)n2)cc1
inactive: S. cerevisiae deletion strains, locus YAR019C, strain CDC15, hits give low values 0.995 | S. cerevisiae deletion strains, locus YBL105C, strain PKC1, hits give low values 0.978 | S. cerevisiae deletion strains, locus YBR135W, strain CKS1, hits give low values 0.982 | S. cerevisiae deletion strains, locus YBR136W, strain MEC1, hits give low values 0.996 | S. cerevisiae deletion strains, locus YBR160W, strain CDC28, hits give low values 0.989 | S. cerevisiae deletion strains, locus YDL017W, strain CDC7, hits give low values 0.99 | S. cerevisiae deletion strains, locus YDL028C, strain MPS1, hits give low values 0.998 | [1] 0.99 | S. cerevisiae deletion strains, locus YDL108W, strain KIN28, hits give low values 0.979 | S. cerevisiae deletion strains, locus YDL132W, strain cdc53, hits give low values 0.982 | S. cerevisiae deletion strains, locus YDL214C, strain PRR2, hits give low values 0.941 | S. cerevisiae deletion strains, locus YDR052C, strain DBF4, hits give low values 0.992 | S. cerevisiae deletion strains, locus YDR054C, strain cdc34, hits give low values 0.977 | S. cerevisiae deletion strains, locus YDR226W, strain ADK1, hits give low values 0.985 | S. cerevisiae deletion strains, locus YDR477W, strain SNF1, hits give low values 0.992 | S. cerevisiae deletion strains, locus YER123W, strain YCK3, hits give low values 0.982 | S. cerevisiae deletion strains, locus YER133W, strain GLC7, hits give low values 0.987 | S. cerevisiae deletion strains, locus YFL009W, strain cdc4, hits give low values 0.981 | S. cerevisiae deletion strains, locus YFL029C, strain CAK1, hits give low values 1.01 | S. cerevisiae deletion strains, locus YFR003C, strain YPI1, hits give low values 0.98 | S. cerevisiae deletion strains, locus YFR019W, strain FAB1, hits give low values 0.984 | S. cerevisiae deletion strains, locus YFR028C, strain CDC14, hits give low values 0.996 | S. cerevisiae deletion strains, locus YGR040W, strain KSS1, hits give low values 0.978 | S. cerevisiae deletion strains, locus YGR052W, strain FMP48, hits give low values 1.01 | S. cerevisiae deletion strains, locus YGR092W, strain DBF2, hits give low values 0.908 | [2] 1 | S. cerevisiae deletion strains, locus YHR079C, strain IRE1, hits give low values 1.01 | S. cerevisiae deletion strains, locus YHR082C, strain KSP1, hits give low values 1.08 | S. cerevisiae deletion strains, locus YHR205W, strain SCH9, hits give low values 0.923 | S. cerevisiae deletion strains, locus YIL147C, strain SLN1, hits give low values 0.991 | S. cerevisiae deletion strains, locus YJL095W, strain BCK1, hits give low values 1.03 | S. cerevisiae deletion strains, locus YJL128C, strain PBS2, hits give low values 0.943 | S. cerevisiae deletion strains, locus YJL157C, strain FAR1, hits give low values 0.996 | S. cerevisiae deletion strains, locus YJR016C, strain ILV3, hits give low values 0.978 | S. cerevisiae deletion strains, locus YJR066W, strain TOR1 (second series), hits give low values 0.991 | S. cerevisiae deletion strains, locus YJR066W, strain TOR1, hits give low values 0.968 | S. cerevisiae deletion strains, locus YKL048C, strain ELM1, hits give low values 0.976 | S. cerevisiae deletion strains, locus YKL067W, strain YNK1, hits give low values 0.941 | S. cerevisiae deletion strains, locus YKL101W, strain HSL1, hits give low values 0.98 | S. cerevisiae deletion strains, locus YKL193C, strain SDS22, hits give low values 0.988 | S. cerevisiae deletion strains, locus YKL203C, strain TOR2, hits give low values 1.07 | S. cerevisiae deletion strains, locus YLR113W, strain HOG1, hits give low values 0.981 | S. cerevisiae deletion strains, locus YLR133W, strain CKI1, hits give low values 0.976 | S. cerevisiae deletion strains, locus YLR403W, strain SFP1, hits give low values 1.01 | S. cerevisiae deletion strains, locus YML070W, strain DAK1, hits give low values 0.991 | S. cerevisiae deletion strains, locus YMR001C, strain CDC5, hits give low values 0.993 | S. cerevisiae deletion strains, locus YMR205C, strain PFK2 (second series), hits give low values 0.973 | S. cerevisiae deletion strains, locus YMR277W, strain FCP1, hits give low values 0.989 | S. cerevisiae deletion strains, locus YNL006W, strain LST8, hits give low values 0.994 | S. cerevisiae deletion strains, locus YNL020C, strain ARK1, hits give low values 0.975 | S. cerevisiae deletion strains, locus YNL161W, strain CBK1, hits give low values 0.994 | S. cerevisiae deletion strains, locus YNL183C, strain NPR1, hits give low values 1.02 | S. cerevisiae deletion strains, locus YNL207W, strain RIO2, hits give low values 0.984 | S. cerevisiae deletion strains, locus YNL222W, strain SSU72, hits give low values 0.996 | S. cerevisiae deletion strains, locus YNL307C, strain MCK1 (second series), hits give low values 0.976 | S. cerevisiae deletion strains, locus YOL078W, strain AVO1, hits give low values 0.986 | S. cerevisiae deletion strains, locus YOL136C, strain PFK27, hits give low values 0.979 | S. cerevisiae deletion strains, locus YOR061W, strain CKA2, hits give low values 0.957 | S. cerevisiae deletion strains, locus YOR119C, strain RIO1, hits give low values 1.01 | S. cerevisiae deletion strains, locus YOR231W, strain MKK1, hits give low values 0.97 | S. cerevisiae deletion strains, locus YOR329C, strain SCD5, hits give low values 0.992 | S. cerevisiae deletion strains, locus YPL031C, strain PHO85, hits give low values 0.98 | S. cerevisiae deletion strains, locus YPL153C, strain RAD53, hits give low values 1 | S. cerevisiae deletion strains, locus YPL204W, strain HRR25, hits give low values 0.982 | S. cerevisiae deletion strains, locus YPL209C, strain IPL1, hits give low values 0.991 | S. cerevisiae deletion strains, locus YPL256C, strain CLN2, hits give low values 1.03 | S. cerevisiae deletion strains, locus YPR025C, strain CCL1, hits give low values 0.985 | S. cerevisiae deletion strains, locus YPR106W, strain ISR1, hits give low values 0.98 | S. cerevisiae deletion strains, locus YPR111W, strain DBF20, hits give low values 0.969 | S. cerevisiae deletion strains, strain NNK1, hits give low values 0.996 | S. cerevisiae deletion strains, strain TSCII, hits give low values 1

O=[N+]([O-])c1cccc(-c2csc(Nc3ccccc3Cl)n2)c1
inactive: S. cerevisiae deletion strains, locus YAL013W, strain DEP1, hits give low values 0.94 | S. cerevisiae deletion strains, locus YBR229C, strain ROT2, hits give low values 0.966 | [1] 0.978 | S. cerevisiae deletion strains, locus YDR150W, strain NUM1, hits give low values 0.934 | S. cerevisiae deletion strains, locus YEL061C, strain CIN8, hits give low values 0.929 | S. cerevisiae deletion strains, locus YGR078C, strain PAC10, hits give low values 0.938 | S. cerevisiae deletion strains, locus YGR229C, strain SMI1, hits give low values 0.959 | S. cerevisiae deletion strains, locus YHR087W, strain rtc3, hits give low values 0.955 | S. cerevisiae deletion strains, locus YJL187C, strain SWE1, hits give low values 1.01 | S. cerevisiae deletion strains, locus YJR043C, strain POL32, hits give low values 0.979 | S. cerevisiae deletion strains, locus YLR058C, strain SHM2 (second series), hits give low values 0.964 | S. cerevisiae deletion strains, locus YMR219W, strain ESC1, hits give low values 0.964 | S. cerevisiae deletion strains, locus YMR263W, strain SAP30, hits give low values 0.945 | S. cerevisiae deletion strains, locus YNL153C, strain GIM3, hits give low values 0.972 | S. cerevisiae deletion strains, locus YNL322C, strain KRE1, hits give low values 0.977 | S. cerevisiae deletion strains, locus YPR135W, strain CTF4, hits give low values 0.795 | S. cerevisiae strains, strain wild type, hits give low values 0.915
active: [2] 0.418 | S. cerevisiae deletion strains, locus YJR075W, strain HOC1, hits give low values 0.88 | S. cerevisiae deletion strains, locus YKL190W, strain CNB1, hits give low values 0.907 | S. cerevisiae deletion strains, locus YLR039C, strain RIC1, hits give low values 0.6 | S. cerevisiae deletion strains, locus YLR085C, strain ARP6, hits give low values 0.571 | S. cerevisiae deletion strains, locus YLR262C, strain YPT6, hits give low values 0.727 | S. cerevisiae deletion strains, locus YML094W, strain GIM5, hits give low values 0.818 | S. cerevisiae deletion strains, locus YNL298W, strain CLA4 (second series), hits give low values 0.82 | S. cerevisiae deletion strains, locus YNR030W, strain Alg12, hits give low values 0.811 | S. cerevisiae deletion strains, locus YOL006C, strain TOP1, hits give low values 0.638 | S. cerevisiae deletion strains, locus YPL055C, strain LGE1, hits give low values 0.715 | S. cerevisiae deletion strains, locus YPL241C, strain CIN2, hits give low values 0.82
